Results filed as inconclusive are left out. A call without a number means that no potency is given here. Unmarked numbers belong to inactive results. Calls of active or inactive are those of the source. Unless noted, the call rests on the fitted dose curve; in most records, active means well fitted curve in the direction sought with a large enough effect in the repeat runs; inconclusive means weak or mixed curves; inactive means no such curve, though single readings can be large; an effect the other way counts as inactive or inconclusive.
Tests used:
[1] = qHTS assay to identify aromatase inhibitors - cell viability counter screen (AID 743084);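 further: cells stimulated with testosterone during compound exposure; nearly all actives have a fitted effect of over 55% in size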
[2] = target: Aryl hydrocarbon receptor (Homo sapiens) (UniProt P35869); assay: qHTS assay to identify small molecule that activate the aryl hydrocarbon receptor (AhR) signaling pathway (AID 743085); further: nearly all actives have a fitted effect of over 15% in size; further: potency means the concentration at half of the fitted maximal effect;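 on activation: HG2L7.5c1 human HepG2 liver cells with stably integrated DRE-driven firefly reporter; series mostly up to about 70 µM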
Chain of Aryl hydrocarbon receptor (Homo sapiens) (P35869 whole entry, looked up): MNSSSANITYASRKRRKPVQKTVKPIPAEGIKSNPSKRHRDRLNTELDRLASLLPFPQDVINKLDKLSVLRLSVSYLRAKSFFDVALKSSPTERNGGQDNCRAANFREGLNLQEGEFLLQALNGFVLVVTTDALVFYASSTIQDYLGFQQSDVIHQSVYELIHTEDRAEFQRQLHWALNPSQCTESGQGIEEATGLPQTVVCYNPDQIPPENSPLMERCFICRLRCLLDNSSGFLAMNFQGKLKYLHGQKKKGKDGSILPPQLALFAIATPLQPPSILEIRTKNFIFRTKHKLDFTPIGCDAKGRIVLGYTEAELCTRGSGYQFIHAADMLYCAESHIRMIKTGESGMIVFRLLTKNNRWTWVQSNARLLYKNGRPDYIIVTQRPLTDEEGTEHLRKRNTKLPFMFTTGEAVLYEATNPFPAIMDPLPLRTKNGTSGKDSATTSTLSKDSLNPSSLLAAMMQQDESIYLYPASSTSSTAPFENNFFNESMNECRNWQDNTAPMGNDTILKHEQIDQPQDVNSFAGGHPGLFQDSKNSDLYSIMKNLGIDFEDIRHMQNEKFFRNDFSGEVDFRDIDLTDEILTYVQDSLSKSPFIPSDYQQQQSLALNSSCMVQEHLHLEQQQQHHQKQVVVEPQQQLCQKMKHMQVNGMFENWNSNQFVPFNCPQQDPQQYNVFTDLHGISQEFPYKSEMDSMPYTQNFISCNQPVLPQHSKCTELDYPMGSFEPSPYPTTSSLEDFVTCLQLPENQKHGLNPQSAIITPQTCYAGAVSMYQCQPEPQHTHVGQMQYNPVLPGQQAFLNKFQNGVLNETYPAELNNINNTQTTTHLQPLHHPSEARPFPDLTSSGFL
In short: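 A multiplexed format paired cell viability (CellTiter-Fluor fluorescence) with AhR-dependent luciferase output (ONE-Glo luminescence) in the same wells of HepG2 DRE-luc cells after 24 h compound exposure at 37C.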

[3] = qHTS assay to identify small molecule that activate the aryl hydrocarbon receptor (AhR) signaling pathway - cell viability counter screen (AID 743086);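 further: HepG2 liver cells carrying the AhR DRE luciferase reporter; series mostly up to about 70 µM; nearly all actives have a fitted effect of over 45% in size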
In short: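 Cytotoxicity counter screen: CellTiter-Fluor signal (30 min, 37 C) in 4000 HepG2 cells/well carrying the DRE-luciferase reporter, following 24 h compound exposure at 37 C.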

[4] = qHTS assay to identify small molecule antagonists of the peroxisome proliferator-activated receptor gamma (PPARg) signaling pathway - cell viability counter screen (AID 743194); further: nearly all actives have a fitted effect of over 55% in size
In short: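 Viability was measured as CellTiter-Glo luminescence in GeneBLAzer PPARg UAS-bla HEK293H cells. These cells had been exposed 17 h at 37 C to compounds together with rosiglitazone at 50 nM final, with the beta-lactamase readout taken in the same wells.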

[5] = qHTS assay for small molecule agonists of the antioxidant response element (ARE) signaling pathway (AID 743202; active means well fitted activation curve with a large enough effect in the signal ratio in the repeat runs, not every such curve was filed as active; the % refers to the signal ratio)
In short: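 After 16 hours of compound treatment at 37 C, HepG2 cells with a stably integrated ARE-driven beta-lactamase reporter were loaded 2 hours at room temperature with LiveBLAzer B/G FRET substrate and fluorescence intensity measured.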

[6] = qHTS assay for small molecule agonists of the antioxidant response element (ARE) signaling pathway - cell viability counter screen (AID 743203; calls by dose curve; further: nearly all actives have a fitted effect of over 55% in size)
In short: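 Luminescence read-out (CellTiter-Glo, 30 min at room temperature) measured cell viability in the same wells as the ARE beta-lactamase reporter. HepG2 ARE-bla cells were treated with compounds for 16 hrs at 37C/5% CO2.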

[7] = qHTS assay for small molecule activators of the heat shock response signaling pathway - cell viability counter screen (AID 743209); further: nearly all actives have a fitted effect of over 50% in size
In short: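 HSE-bla HeLa; 1500 cells/well; overnight 37 C, 5% CO2; compound 5 h 37 C; LiveBLAzer B/G substrate 2.5 h RT; CellTiter-Glo 30 min RT; luminescence.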

[8] = qHTS assay for small molecule activators of the heat shock response signaling pathway (AID 743210; active means well fitted activation curve with a large enough effect in the signal ratio in the repeat runs, with a control signal flat, not every such curve was filed as active; the % refers to the signal ratio; further: series mostly up to about 63 µM)
In short: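 Compound exposure lasted 5 h at 37 C in HeLa cells carrying a heat-shock-element-driven beta-lactamase reporter. Read-out: fluorescence intensity after 2.5 h room-temperature loading with LiveBLAzer B/G FRET substrate.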

[9] = qHTS assay to identify small molecule agonists of the peroxisome proliferator-activated receptor delta (PPARd) signaling pathway - cell viability counter screen (AID 743211); further: nearly all actives have a fitted effect of over 55% in size
In short: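 Tox21 library compounds, delivered in DMSO, were incubated 17 h with PPARd-bla HEK293H cells; cytotoxicity was taken from CellTiter-Glo luminescence read 30 min after reagent addition.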

[10] = target: Peroxisome proliferator-activated receptor delta (Homo sapiens) (UniProt Q03181); assay: qHTS assay to identify small molecule agonists of the peroxisome proliferator-activated receptor delta (PPARd) signaling pathway (AID 743212; calls by dose curve)
Chain of Peroxisome proliferator-activated receptor delta (Homo sapiens) (Q03181 whole entry, looked up): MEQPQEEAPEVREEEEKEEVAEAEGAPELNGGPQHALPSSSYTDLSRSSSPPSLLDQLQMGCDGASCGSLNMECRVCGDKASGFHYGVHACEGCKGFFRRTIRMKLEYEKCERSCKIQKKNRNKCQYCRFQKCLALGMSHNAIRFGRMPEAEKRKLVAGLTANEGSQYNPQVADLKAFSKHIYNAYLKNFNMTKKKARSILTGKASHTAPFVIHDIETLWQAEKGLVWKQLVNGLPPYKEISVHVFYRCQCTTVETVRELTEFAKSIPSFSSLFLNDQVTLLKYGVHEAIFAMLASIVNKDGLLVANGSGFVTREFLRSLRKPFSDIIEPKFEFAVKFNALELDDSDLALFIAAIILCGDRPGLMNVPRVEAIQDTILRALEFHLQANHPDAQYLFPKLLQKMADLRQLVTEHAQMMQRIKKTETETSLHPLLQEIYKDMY
In short: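 Beta-lactamase reporter readout: a ratiometric FRET signal from the LiveBLAzer substrate after 2 h at room temperature. Compound exposure at 37 °C in PPARδ-bla HEK293H cells driven by an upstream activator sequence.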

[11] = qHTS assay to identify small molecule antagonists of the peroxisome proliferator-activated receptor delta (PPARd) signaling pathway - cell viability counter screen (AID 743213); further: nearly all actives have a fitted effect of over 50% in size
In short: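 Same-well viability: cells pre-incubated 5 h, dosed with compound plus 300 nM L165041, kept 17 h at 37 C, FRET substrate 2 h RT, then CellTiter-Glo 30 min RT and luminescence.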

[12] = target: Peroxisome proliferator-activated receptor delta (Homo sapiens) (UniProt Q03181); assay: qHTS assay to identify small molecule antagonists of the peroxisome proliferator-activated receptor delta (PPARd) signaling pathway (AID 743215; active means well fitted inhibition curve with a large enough effect in the signal ratio in the repeat runs, not every such curve was filed as active; the % refers to the signal ratio;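 further: cells stimulated with agonist L165041 at 300 nM final during compound exposure; series mostly up to about 62 µM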)
In short: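 HEK293H GeneBLAzer PPARd UAS-bla reporter cells; cpd + L165041 300 nM final, 17 h 37 C; LiveBLAzer B/G FRET substrate 2 h RT; fluorescence intensity read-out. Antagonist mode.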

[13] = qHTS assay to identify small molecule agonists of the farnesoid-X-receptor (FXR) signaling pathway - cell viability counter screen (AID 743218); further: nearly all actives have a fitted effect of over 45% in size
In short: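 Luminescence from CellTiter-Glo, read after 30 min at RT, reports viability of GeneBLAzer FXR-UAS-bla HEK 293T cells treated 16 h with compounds in the wells used for the beta-lactamase reporter.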

[14] = target: Bile acid receptor (Homo sapiens) (UniProt Q96RI1); assay: qHTS assay to identify small molecule antagonists of the farnesoid-X-receptor (FXR) signaling pathway (AID 743217; active means well fitted inhibition curve with a large enough effect in the signal ratio in the repeat runs, not every such curve was filed as active; the % refers to the signal ratio)
Chain of Bile acid receptor (Homo sapiens) (Q96RI1 whole entry, looked up): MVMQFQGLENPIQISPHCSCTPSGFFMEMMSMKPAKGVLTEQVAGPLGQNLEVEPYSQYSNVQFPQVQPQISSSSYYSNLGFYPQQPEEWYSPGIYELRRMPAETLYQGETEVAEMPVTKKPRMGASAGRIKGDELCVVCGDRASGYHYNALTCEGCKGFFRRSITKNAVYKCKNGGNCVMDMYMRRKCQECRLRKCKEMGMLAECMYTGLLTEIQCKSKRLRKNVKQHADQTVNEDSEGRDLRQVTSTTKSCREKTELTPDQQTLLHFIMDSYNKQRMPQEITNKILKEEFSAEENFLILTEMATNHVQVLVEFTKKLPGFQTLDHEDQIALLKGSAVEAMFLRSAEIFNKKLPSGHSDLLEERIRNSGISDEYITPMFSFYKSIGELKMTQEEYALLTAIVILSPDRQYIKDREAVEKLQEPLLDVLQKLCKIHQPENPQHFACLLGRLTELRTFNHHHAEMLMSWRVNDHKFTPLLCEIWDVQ
In short: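 Read-out: beta-lactamase FRET fluorescence (LiveBLAzer B/G substrate, 2 h, room temperature) in GeneBLAzer FXR-UAS-bla HEK 293T cells. Compounds were co-dosed with 50 uM chenodeoxycholic acid (final) and incubated 16 h at 37 °C.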

[15] = target: Bile acid receptor (Homo sapiens) (UniProt Q96RI1); assay: qHTS assay to identify small molecule agonists of the farnesoid-X-receptor (FXR) signaling pathway (AID 743220; active means well fitted activation curve with a large enough effect in the signal ratio in the repeat runs, not every such curve was filed as active; the % refers to the signal ratio)
In short: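 FXR-UAS-bla HEK 293T cells carrying a UAS-driven beta-lactamase reporter were plated for 5 h at 37C/5% CO2, then exposed to DMSO-dissolved Tox21 10K compounds for 16 h at 37C. A LiveBLAzer B/G FRET substrate was loaded for 2 h at room temperature before fluorescence reading.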

[16] = target: Vitamin D3 receptor (Homo sapiens) (UniProt P11473); assay: qHTS assay to identify small molecule agonists of the vitamin D receptor (VDR) signaling pathway (AID 743222; calls by dose curve)
Chain of Vitamin D3 receptor (Homo sapiens) (P11473 whole entry, looked up): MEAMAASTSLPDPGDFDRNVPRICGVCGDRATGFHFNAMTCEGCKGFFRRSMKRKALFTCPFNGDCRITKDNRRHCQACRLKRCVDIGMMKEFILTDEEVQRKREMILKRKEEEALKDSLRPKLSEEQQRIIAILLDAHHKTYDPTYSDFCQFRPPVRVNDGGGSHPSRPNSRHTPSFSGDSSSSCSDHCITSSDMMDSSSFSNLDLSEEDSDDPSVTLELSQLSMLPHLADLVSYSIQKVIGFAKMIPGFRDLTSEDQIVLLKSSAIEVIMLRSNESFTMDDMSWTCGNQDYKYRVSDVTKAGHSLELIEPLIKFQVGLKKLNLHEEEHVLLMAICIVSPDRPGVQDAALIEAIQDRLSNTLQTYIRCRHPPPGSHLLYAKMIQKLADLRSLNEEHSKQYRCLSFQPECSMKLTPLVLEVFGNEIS
In short: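 Beta-lactamase reporter readout (LiveBLAzer B/G FRET, 2 h RT) in VDR-bla cells after 16 h compound treatment at 37C, 5% CO2; cells pre-incubated 4 h before pin transfer of DMSO solutions.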

[17] = target: Vitamin D3 receptor (Homo sapiens) (UniProt P11473); assay: qHTS assay to identify small molecule antagonists of the vitamin D receptor (VDR) signaling pathway (AID 743223; active means well fitted inhibition curve with a large enough effect in the signal ratio in the repeat runs, not every such curve was filed as active; the % refers to the signal ratio)
In short: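 Quantitative HTS in VDR-bla reporter cells stimulated with 1alpha,25-dihydroxyvitamin D3, 3 nM final. Compound exposure 16 h, 37C, 5% CO2. Read-out: beta-lactamase FRET substrate fluorescence, 2 h RT.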

[18] = target: Peroxisome proliferator-activated receptor gamma (Homo sapiens) (UniProt P37231); assay: qHTS assay to identify small molecule agonists of the peroxisome proliferator-activated receptor gamma (PPARg) signaling pathway (AID 743094; active means well fitted activation curve with a large enough effect in the signal ratio in the repeat runs, not every such curve was filed as active; the % refers to the signal ratio)
Chain of Peroxisome proliferator-activated receptor gamma (Homo sapiens) (P37231 whole entry, looked up): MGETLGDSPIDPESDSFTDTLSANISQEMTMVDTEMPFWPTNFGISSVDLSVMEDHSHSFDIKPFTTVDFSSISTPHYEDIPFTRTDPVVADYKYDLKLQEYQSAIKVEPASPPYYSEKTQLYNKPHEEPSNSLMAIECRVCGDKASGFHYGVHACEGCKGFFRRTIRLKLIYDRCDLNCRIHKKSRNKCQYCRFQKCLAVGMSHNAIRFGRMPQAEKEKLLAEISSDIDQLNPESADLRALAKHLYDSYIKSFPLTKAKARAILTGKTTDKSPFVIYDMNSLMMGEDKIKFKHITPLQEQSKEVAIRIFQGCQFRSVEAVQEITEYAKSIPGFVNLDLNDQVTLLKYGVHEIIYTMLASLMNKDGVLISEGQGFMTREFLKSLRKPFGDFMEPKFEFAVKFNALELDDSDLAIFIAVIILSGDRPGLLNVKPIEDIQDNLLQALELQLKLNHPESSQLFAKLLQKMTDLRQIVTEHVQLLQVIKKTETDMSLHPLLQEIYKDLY
In short: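 HEK293H PPARg-bla cells, 5 h settle at 37C/5% CO2; compound (DMSO) 17 h, 37C; B/G FRET substrate 1 h RT; fluorescence intensity read-out. qHTS format.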

[19] = target: Peroxisome proliferator-activated receptor gamma (Homo sapiens) (UniProt P37231); assay: qHTS assay to identify small molecule antagonists of the peroxisome proliferator-activated receptor gamma (PPARg) signaling pathway (AID 743191; calls by dose curve; further: series mostly up to about 63 µM; nearly all actives have a fitted effect of over 30% in size)
In short: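 Beta-lactamase reporter under UAS control in HEK293H PPARg-bla cells; compound treatment 17 h at 37C. Read-out: fluorescence intensity after 1 h room-temperature incubation with LiveBLAzer B/G FRET substrate.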

[20] = qHTS assay to identify small molecule antagonists of the farnesoid-X-receptor (FXR) signaling pathway - cell viability counter screen (AID 743221; active means well fitted cell-killing curve with a large enough effect in the repeat runs, not every such curve was filed as active; further: nearly all actives have a fitted effect of over 50% in size)
In short: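 Cytotoxicity is taken from ATP luminescence (CellTiter-Glo, 30 min, room temperature) in FXR-bla HEK 293T cells previously incubated 16 h at 37 C with compound and chenodeoxycholic acid at 50 uM final.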

In the case of `O=C(OOC(=O)c1ccccc1)c1ccccc1`, the outcome [1] is reported as “inactive”, the Potency [2] is reported as “inactive” and the outcome [3] is reported as “inactive”. For the same compound, the outcome [4] was “inactive”, the Potency [5] was “inactive” and the outcome [6] was “inactive”. For the same compound, the Potency [7] was “inactive”, the outcome [8] was “inactive” and the outcome [9] was “inactive”. For the same compound, the outcome [10] was “inactive”, the outcome [11] was “inactive” and the outcome [12] was “inactive”. For the same compound, the outcome [13] was “inactive”.
In the case of `CCCCCC(=O)CC`, the outcome [1] is reported as “inactive”, the Potency [2] is reported as “inactive” and the outcome [3] is reported as “inactive”. The outcome [4] was “inactive”, the outcome [6] was “inactive” and the Potency [7] was “inactive”. The outcome [8] was “inactive”, the outcome [9] was “inactive” and the outcome [10] was “inactive”. For the same compound, the outcome [11] was “inactive”, the outcome [14] was “inactive” and the outcome [13] was “inactive”. For the same compound, the outcome [15] was “inactive”, the outcome [16] was “inactive” and the outcome [17] was “inactive”.
For `O=c1[nH]c(=O)c2cn[nH]c2[nH]1`, the outcome [1] was “inactive”, the Potency [2] was “inactive” and the outcome [18] was “inactive”. For the same compound, the outcome [19] was “inactive”, the outcome [4] was “inactive” and the outcome [6] was “inactive”. The Potency [7] was “inactive”, the outcome [8] was “inactive” and the outcome [9] was “inactive”. The outcome [10] was “inactive”, the outcome [11] was “inactive” and the outcome [12] was “inactive”. For the same compound, the outcome [13] was “inactive”, the outcome [16] was “inactive” and the outcome [17] was “inactive”.
With `COC(C)(C)CC(C)=O` the outcome [1] was “inactive”, the Potency [2] was “inactive” and the outcome [3] was “inactive”. For the same compound, the outcome [4] was “inactive”, the Potency [5] was “inactive” and the outcome [6] was “inactive”. The Potency [7] was “inactive”, the outcome [8] was “inactive” and the outcome [9] was “inactive”. The outcome [12] was “inactive”, the outcome [14] was “inactive” and the outcome [13] was “inactive”. For the same compound, the outcome [20] was “inactive” and the outcome [16] was “inactive”.
With `Cc1ccccc1C#N` the outcome [1] was “inactive”, the Potency [2] was “inactive” and the outcome [3] was “inactive”. For the same compound, the outcome [19] was “inactive”, the outcome [4] was “inactive” and the outcome [6] was “inactive”. For the same compound, the Potency [7] was “inactive”, the outcome [8] was “inactive” and the outcome [9] was “inactive”. For the same compound, the outcome [10] was “inactive”, the outcome [11] was “inactive” and the outcome [12] was “inactive”. For the same compound, the outcome [14] was “inactive”, the outcome [13] was “inactive” and the outcome [20] was “inactive”. The outcome [16] was “inactive” and the outcome [17] was “inactive”.
For `CCN(CC)CC`, the outcome [1] was “inactive”, the Potency [2] was “inactive” and the outcome [3] was “inactive”. The outcome [4] was “inactive”, the outcome [6] was “inactive” and the Potency [7] was “inactive”. For the same compound, the outcome [8] was “inactive”, the outcome [9] was “inactive” and the outcome [11] was “inactive”. The outcome [12] was “inactive”, the outcome [13] was “inactive” and the outcome [16] was “inactive”. For the same compound, the outcome [17] was “inactive”.
For `C[C@@H]1CC[C@@]2(OC1)O[C@H]1C[C@H]3[C@@H]4CC[C@H]5C[C@@H](O)CC[C@]5(C)[C@H]4CC(=O)[C@]3(C)[C@H]1[C@@H]2C`, the outcome [1] was “inactive”, the Potency [2] was “inactive” and the outcome [3] was “inactive”. It also gave an activity change, negative = cytotoxicity [4] of 10.8% [at 5.95 µM], an activation [5] of 5.01% [at 8.36 µM] and a viability change, negative = cytotoxic [6] of 3.19% [at 8.36 µM]. The activity change, negative = cytotoxicity [7] was 11.4% [at 5.95 µM], the activation [8] was 0.0014% [at 5.95 µM] and the activity change, negative = cytotoxicity [9] was 5.8% [at 5.95 µM]. It also gave an activation [10] of 0.168% [at 5.95 µM], a viability change, negative = cytotoxic [11] of 11.9% [at 6.26 µM] and a ratio activity, negative = inhibition [12] of 2.62% [at 6.26 µM]. It also gave a viability change, negative = cytotoxic [13] of 12.5% [at 5.95 µM], an activation [15] of 2.31% [at 5.95 µM] and an activity change, negative = cytotoxicity [20] of 4.76% [at 5.95 µM].
In the case of `CC(=O)Nc1ccc(OCCOCCOc2ccc(NC(C)=O)cc2)cc1`, the outcome [1] is reported as “inactive”, the Potency [2] is reported as “inactive” and the outcome [18] is reported as “inactive”. The outcome [19] was “inactive”, the outcome [4] was “inactive” and the Potency [5] was “inactive”. The outcome [6] was “inactive”, the Potency [7] was “inactive” and the outcome [8] was “inactive”. For the same compound, the outcome [11] was “inactive”, the outcome [13] was “inactive” and the outcome [20] was “inactive”.
With `COc1ccc2cc(CCC(C)=O)ccc2c1` the outcome [1] was “inactive”, the Potency [2] was 3.2 µM (active) and the outcome [3] was “inactive”. The outcome [19] was “inactive”, the outcome [4] was “inactive” and the outcome [6] was “inactive”. The Potency [7] was “inactive”, the outcome [8] was “inactive” and the outcome [9] was “inactive”. The outcome [10] was “inactive”, the outcome [13] was “inactive” and the outcome [15] was “inactive”. For the same compound, the outcome [20] was “inactive”.

From PubChem BioAssay (Tox21)
